This passage reports outcome results from PubChem BioAssay AID624137 (Broad Institute, 2012).

Out of some 31,000 compounds screened, about 360 (1.2%) were called active. No rule for the calls is given here. The full list was thinned out, with actives kept by preference.

For the assay, the target named is DNA-binding protein inhibitor ID-4 (Homo sapiens) (UniProt P47928). As to the kind of experiment: PubChem AID 624137.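 Also: a binder raises fluorescence above local background on the spot.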 As to conditions: small molecule microarray, Flag-ID4 binding, fluorescence F/B.
Chain of DNA-binding protein inhibitor ID-4 (Homo sapiens) (P47928 whole entry, looked up): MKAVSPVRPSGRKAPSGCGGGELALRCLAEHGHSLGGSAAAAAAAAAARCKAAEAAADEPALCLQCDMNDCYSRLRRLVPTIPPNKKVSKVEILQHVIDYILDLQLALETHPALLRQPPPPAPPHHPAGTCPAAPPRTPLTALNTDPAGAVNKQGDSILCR
Turning to `C[C@H]1CN([C@@H](C)CO)C(=O)c2cc(Br)cnc2O[C@@H]1CN(C)C(=O)c1ccccc1F`, the outcome was inactive.

Consider `C[C@@H]1CCCCO[C@@H](CN(C)C(=O)c2ccccc2)[C@H](C)CN([C@@H](C)CO)C(=O)c2cc(NS(C)(=O)=O)ccc2O1`, for which the molecule was called inactive.

As for `C[C@@H]1CN([C@H](C)CO)C(=O)Cc2cc(NC(=O)Nc3ccc(F)cc3)ccc2O[C@@H]1CN(C)Cc1ccc2c(c1)OCO2`, the call was inactive.

For the molecule `CC(C)C#Cc1cnc2c(c1)C(=O)N([C@H](C)CO)C[C@@H](C)[C@H](CN(C)Cc1ccccc1)O2`, the result was inactive.

Turning to `CC(C)C#Cc1ccc2c(c1)O[C@@H](CN(C)CC1CCOCC1)[C@H](C)CN([C@H](C)CO)S2(=O)=O`, the outcome was inactive.

For the molecule `CNC[C@H]1Oc2cc(C#CC3CCCC3)ccc2S(=O)(=O)N([C@H](C)CO)C[C@@H]1C`, the outcome was inactive.

On to `COc1ccc(CN(C)C[C@H]2Oc3ccc(NC(=O)Cc4ccccc4)cc3CC(=O)N([C@@H](C)CO)C[C@@H]2C)cc1`, for which the molecule was called inactive.

In the case of `C[C@@H]1CN([C@H](C)CO)C(=O)c2cc(C#CCC3CCCC3)cnc2O[C@H]1CN(C)C(=O)c1cnccn1`, the molecule was classed as inactive.

With `O=C(CCN1CCCCC1)N[C@@H]1C=C[C@@H](CC(=O)N2CCC(Cc3ccccc3)CC2)O[C@H]1CO`, the molecule was called inactive.

On to `CCCN(C)C[C@@H]1Oc2cc(C#CC3CCCCC3)ccc2S(=O)(=O)N([C@@H](C)CO)C[C@@H]1C`, for which the result was inactive.

Turning to `O=C(C[C@H]1C=C[C@H](NS(=O)(=O)c2ccc(F)cc2)[C@H](CO)O1)NCc1ccncn1`, the molecule was classed as inactive.

On to `C[C@@H]1CN([C@H](C)CO)C(=O)c2cc(C#Cc3cccc(F)c3)cnc2O[C@H]1CN(C)Cc1ccccn1`, for which the result was inactive.

In the case of `O=[N+]([O-])c1ccccc1CN1CCN(Cc2cccc(Oc3ccccc3)c2)CC1`, the molecule was called inactive.

In the case of `N#Cc1c(NC(=O)C2CC(Cl)=CCC2C(=O)O)sc2c1CCC2` (stereo unspecified), the outcome was active.

With `C[C@@H]1CN([C@@H](C)CO)C(=O)c2cc(NS(C)(=O)=O)ccc2O[C@@H](C)CCCCO[C@@H]1CN(C)C(=O)c1ccccc1`, the call was active.

As for `COCC#Cc1cnc2c(c1)C(=O)N([C@H](C)CO)C[C@@H](C)[C@@H](CN(C)Cc1ccccc1F)O2`, the result was inactive.

Turning to `C[C@@H]1CN([C@@H](C)CO)C(=O)Cc2cc(NC(=O)Cc3cn(C)c4ccccc34)ccc2O[C@H]1CN(C)Cc1ccc(C(=O)O)cc1`, the molecule was classed as inactive.

As to `COc1ccc(CN(C)C[C@@H]2Oc3ccc(NC(=O)Nc4ccc5c(c4)OCO5)cc3CC(=O)N([C@H](C)CO)C[C@H]2C)cc1`, the outcome was active.

On to `C[C@@H]1CN([C@@H](C)CO)C(=O)c2cc(-c3ccccc3F)cnc2O[C@@H]1CN(C)Cc1cccc(F)c1`, for which the molecule was classed as inactive.

For `COc1cccc(-c2ccc3c(c2)O[C@H](CN(C)Cc2ccncc2)[C@H](C)CN([C@H](C)CO)S3(=O)=O)c1`, the result was inactive.

`C[C@H](CO)N1C[C@H](C)[C@H](CN(C)C(=O)c2cccnc2)Oc2ncc(C3=CCCC3)cc2C1=O`: the result was inactive.

For `C[C@@H]1CN([C@H](C)CO)C(=O)c2cc(-c3ccc(C#N)cc3)cnc2O[C@@H]1CN(C)CC1CC1`, the molecule was classed as inactive.

With `CCC(=O)N[C@H]1CC[C@@H](CC(=O)NCc2cc(F)cc(F)c2)O[C@@H]1CO`, the molecule was classed as inactive.

With `CC(C)CC#Cc1cnc2c(c1)C(=O)N([C@H](C)CO)C[C@H](C)[C@@H](CN(C)Cc1ccccc1)O2`, the molecule was classed as inactive.

Take `CN(C)C(=O)C[C@H]1C=C[C@@H](NC(=O)C2CCC2)[C@@H](CO)O1`: the result was inactive.

With `COc1ccccc1-c1ccc2c(c1)O[C@H](CN(C)C(=O)c1cccnc1)[C@@H](C)CN([C@H](C)CO)S2(=O)=O`, the call was inactive.

Take `C[C@@H]1CN([C@H](C)CO)S(=O)(=O)c2ccc(-c3cccc(C#N)c3)cc2O[C@@H]1CN(C)C(=O)Nc1ccccc1F`: the result was active.

Consider `C[C@H](CO)N1C[C@H](C)[C@H](CN(C)C)Oc2cc(C#CC3CC3)ccc2S1(=O)=O`, for which the call was inactive.

On to `Cc1cc2oc(C(=O)Nc3sc4c(c3C(=O)NCc3ccco3)CCC4)c(C)c2cc1C`, for which the outcome was active.

Consider `O=C(C[C@H]1CC[C@@H](NC(=O)Cc2ccccn2)[C@H](CO)O1)NCCc1ccccc1`, for which the call was inactive.

Turning to `Cc1ccc(-c2cnc3c(c2)C(=O)N([C@H](C)CO)C[C@@H](C)[C@@H](CN(C)C(=O)CN(C)C)O3)cc1`, the molecule was called inactive.

Turning to `CC(C)NC(=O)N(C)C[C@H]1Oc2cc(-c3cncnc3)ccc2S(=O)(=O)N([C@@H](C)CO)C[C@H]1C`, the molecule was called inactive.

For `C[C@@H]1CN([C@@H](C)CO)C(=O)Cc2cc(NC(=O)Cc3cn(C)c4ccccc34)ccc2O[C@H]1CN(C)C(=O)NC1CCCCC1`, the molecule was classed as inactive.

Regarding `CCC(Oc1cccc(NC(=O)c2ccccc2[N+](=O)[O-])c1)C(=O)c1ccccc1` (stereo unspecified), the molecule was classed as inactive.

Consider `CCNC(=O)C[C@@H]1CC[C@H](NC(=O)C2CCC2)[C@@H](CO)O1`, for which the result was inactive.

As to `C[C@@H]1CN([C@@H](C)CO)S(=O)(=O)c2ccc(-c3ccc(C(=O)N(C)C)cc3)cc2O[C@@H]1CN(C)Cc1ccccc1C(=O)O`, the molecule was called inactive.

As for `Cc1noc(C)c1NC(=O)N[C@H]1CC[C@H](CC(=O)N2CCCCC2)O[C@@H]1CO`, the outcome was inactive.

Take `C[C@@H]1CN([C@@H](C)CO)C(=O)c2cc(C3=CCCC3)cnc2O[C@H]1CN(C)Cc1ccccc1F`: the molecule was called inactive.

In the case of `C[C@@H]1CN([C@@H](C)CO)C(=O)Cc2cc(NC(=O)CCC(F)(F)F)ccc2O[C@@H]1CN(C)C(=O)Nc1cccc2ccccc12`, the call was inactive.

Take `O=C(C[C@H]1C=C[C@@H](NC(=O)C2CC2)[C@H](CO)O1)NCC1CC1`: the molecule was called inactive.

As to `O=C(C[C@H]1CC[C@H](NC(=O)C2CCC2)[C@@H](CO)O1)NCCCN1CCOCC1`, the molecule was called inactive.

As to `C[C@@H]1CN([C@@H](C)CO)C(=O)c2cc(/C=C/c3ccccc3)cnc2O[C@@H]1CN(C)C(=O)CN(C)C`, the molecule was classed as inactive.

With `Cc1ccccc1-c1cnc2c(c1)C(=O)N([C@@H](C)CO)C[C@@H](C)[C@@H](CN(C)CC1CCOCC1)O2`, the call was inactive.

`CCn1c(SCC(=O)Nc2cc(Cl)c(Cl)cc2Cl)nnc1-c1ccccc1Cl`: the call was inactive.

For `C[C@@H]1CN([C@H](C)CO)C(=O)c2cc(C3=CCCC3)cnc2O[C@H]1CN(C)C`, the molecule was classed as inactive.

As for `C[C@H](CO)N1C[C@H](C)[C@H](CN(C)C)Oc2ncc(-c3ccncc3)cc2C1=O`, the molecule was called inactive.

`O=C(C[C@@H]1C[C@@H]2c3cc(NS(=O)(=O)c4ccc(F)cc4)ccc3O[C@@H]2[C@@H](CO)O1)N1CCOCC1`: the outcome was inactive.

Regarding `CNC[C@@H]1Oc2cc(C#Cc3ccc(F)cc3)ccc2S(=O)(=O)N([C@@H](C)CO)C[C@H]1C`, the call was inactive.

On to `C[C@@H]1CN([C@H](C)CO)C(=O)c2cc(-c3ccccc3F)cnc2O[C@H]1CN(C)C(=O)CN(C)C`, for which the molecule was called inactive.

In the case of `CCCN(C)C[C@@H]1Oc2cc(-c3cccc(C#N)c3)ccc2S(=O)(=O)N([C@@H](C)CO)C[C@@H]1C`, the call was inactive.

For `O=C(C[C@H]1C=C[C@@H](NC(=O)CC2CC2)[C@H](CO)O1)NCc1ccc(-c2ccccc2)cc1`, the result was inactive.

Take `C[C@@H]1CN([C@@H](C)CO)C(=O)c2cc(Br)cnc2O[C@@H]1CN(C)C(=O)C1CCCCC1`: the call was inactive.

In the case of `CC(C)NC(=O)N(C)C[C@H]1Oc2ncc(C#CC3CC3)cc2C(=O)N([C@H](C)CO)C[C@@H]1C`, the molecule was classed as inactive.

For the molecule `C[C@@H](O)C#Cc1cnc2c(c1)C(=O)N([C@@H](C)CO)C[C@H](C)[C@@H](CN(C)CC1CCCCC1)O2`, the outcome was inactive.

On to `O=C(C[C@@H]1C[C@H]2c3cc(NC(=O)C4CCOCC4)ccc3O[C@H]2[C@H](CO)O1)NCc1ccc2c(c1)OCO2`, for which the molecule was classed as inactive.

With `COCC(=O)N[C@H]1C=C[C@H](CC(=O)N2CCCCC2)O[C@H]1CO`, the outcome was inactive.

As for `C[C@H]1CN([C@@H](C)CO)S(=O)(=O)c2ccc(C3=CCCC3)cc2O[C@H]1CN(C)Cc1cccc(C(=O)O)c1`, the molecule was called inactive.

`CC(C)NC(=O)N(C)C[C@@H]1Oc2ccc(N(C)C)cc2C(=O)N([C@@H](C)CO)C[C@H]1C`: the molecule was called inactive.

`C[C@H]1CN([C@@H](C)CO)C(=O)c2ccccc2-c2ccccc2CO[C@@H]1CN(C)C(=O)CCN(C)C`: the call was inactive.

Consider `COc1ccc(NC(=O)Cc2nc(-c3cc4ccccc4oc3=O)cs2)cc1`, for which the molecule was classed as inactive.

Consider `Cc1ccccc1-c1ccc2c(c1)O[C@H](CN(C)C)[C@@H](C)CN([C@H](C)CO)S2(=O)=O`, for which the molecule was classed as inactive.

Regarding `C[C@H](CO)N1C[C@H](C)[C@@H](CN(C)C)Oc2ncc(-c3cccc(F)c3)cc2C1=O`, the molecule was classed as inactive.

Take `CC(=O)N(C)C[C@@H]1Oc2ncc(C#CCc3ccccc3)cc2C(=O)N([C@H](C)CO)C[C@H]1C`: the molecule was classed as inactive.

In the case of `O=C(C[C@@H]1CC[C@H](NC(=O)C2CC2)[C@H](CO)O1)NCc1ccccc1Cl`, the molecule was classed as inactive.

In the case of `COc1ccccc1-c1cnc2c(c1)C(=O)N([C@H](C)CO)C[C@@H](C)[C@@H](CN(C)Cc1ccncc1)O2`, the call was inactive.

Turning to `COc1ccccc1-c1cnc2c(c1)C(=O)N([C@@H](C)CO)C[C@H](C)[C@H](CN(C)C(=O)c1ccncc1)O2`, the result was inactive.

Take `CCn1c(SCC(=O)Nc2sc3c(c2C#N)CCCC3)nnc1-c1ccccc1O`: the call was active.

With `O=[N+]([O-])c1ccccc1/C=C/CN1CCC(O)CC1`, the result was active.

Consider `O=C(C[C@@H]1C=C[C@@H](NC(=O)c2cccnc2)[C@H](CO)O1)NCCN1CCCCC1`, for which the outcome was inactive.

Take `CCOC(=O)c1c(NC(=O)C(C)Oc2ccc3c(C)cc(=O)oc3c2)sc2c1CCC2` (stereo unspecified): the molecule was called inactive.

With `C[C@H](CO)N1C[C@H](C)[C@H](CN(C)C)Oc2cc(C#Cc3ccccc3F)ccc2S1(=O)=O`, the outcome was inactive.

Take `C/C=C/c1ccc2c(c1)O[C@@H](CN(C)CC1CCOCC1)[C@@H](C)CN([C@H](C)CO)S2(=O)=O`: the molecule was called inactive.

`CNC[C@H]1Oc2ncc(-c3ccccc3F)cc2C(=O)N([C@H](C)CO)C[C@H]1C`: the result was inactive.

On to `COc1ccccc1-c1cnc2c(c1)C(=O)N([C@@H](C)CO)C[C@@H](C)[C@H](CN(C)Cc1cccnc1)O2`, for which the molecule was classed as inactive.

With `Cc1ccc(S(=O)(=O)CCN2CCC(C(F)(F)F)CC2)cc1`, the molecule was classed as inactive.

As for `O=C(C[C@@H]1C=C[C@@H](NC(=O)C2CCC2)[C@H](CO)O1)NCC1CC1`, the molecule was classed as inactive.
